The source of these data is article PMC7862700, “An all-to-all approach to the identification of sequence-specific readers for epigenetic DNA modifications on cytosine”.

Common to all, as to experiment: DAPPL (digital affinity profiling via proximity ligation, sequencing); 10 mM Tris-HCl pH 7.5, 50 mM NaCl, 1 mM DTT, 4% glycerol, room temperature, 30 min; GST-TFs on glutathione beads, 16-mer random dsDNA library, 0.1% formaldehyde crosslink after washing; high values mean tight binding
What all share (conditions): protein: recombinant; tags: N-terminal GST; dsDNA, one strand shown

One test concerns the target T1, FLI1 (Homo sapiens, UniProt Q01543 1-452).
T1 sequence: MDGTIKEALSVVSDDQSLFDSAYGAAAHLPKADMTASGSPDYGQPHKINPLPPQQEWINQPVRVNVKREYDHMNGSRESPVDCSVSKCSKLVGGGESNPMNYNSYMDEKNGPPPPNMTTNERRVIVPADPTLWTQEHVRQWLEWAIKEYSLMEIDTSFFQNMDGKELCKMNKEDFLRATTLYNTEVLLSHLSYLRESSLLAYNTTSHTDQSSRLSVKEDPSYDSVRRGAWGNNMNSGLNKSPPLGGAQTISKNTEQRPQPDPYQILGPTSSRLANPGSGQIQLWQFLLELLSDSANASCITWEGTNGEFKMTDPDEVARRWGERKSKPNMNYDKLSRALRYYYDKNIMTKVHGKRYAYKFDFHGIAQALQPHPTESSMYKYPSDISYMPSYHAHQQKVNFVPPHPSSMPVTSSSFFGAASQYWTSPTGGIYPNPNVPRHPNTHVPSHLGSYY
The procedure, abridged:
(§1)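 Binding signal is given per hexamer as its read frequency for a factor divided by its frequency in the tag-only sample. GST-fused human transcription factors were expressed in yeast, captured on glutathione beads, barcoded with DNA and pooled with that sample, then incubated with 200 nmole of a 16-mer random double-stranded DNA library in Tris/NaCl/DTT/glycerol buffer for 30 min at room temperature. The pools were then washed, crosslinked, proximity-ligated, amplified by PCR and sequenced on an Illumina NextSeq500.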

For the next test, the target named is T2, ELK1 (Homo sapiens, UniProt P19419 1-428).
T2 sequence: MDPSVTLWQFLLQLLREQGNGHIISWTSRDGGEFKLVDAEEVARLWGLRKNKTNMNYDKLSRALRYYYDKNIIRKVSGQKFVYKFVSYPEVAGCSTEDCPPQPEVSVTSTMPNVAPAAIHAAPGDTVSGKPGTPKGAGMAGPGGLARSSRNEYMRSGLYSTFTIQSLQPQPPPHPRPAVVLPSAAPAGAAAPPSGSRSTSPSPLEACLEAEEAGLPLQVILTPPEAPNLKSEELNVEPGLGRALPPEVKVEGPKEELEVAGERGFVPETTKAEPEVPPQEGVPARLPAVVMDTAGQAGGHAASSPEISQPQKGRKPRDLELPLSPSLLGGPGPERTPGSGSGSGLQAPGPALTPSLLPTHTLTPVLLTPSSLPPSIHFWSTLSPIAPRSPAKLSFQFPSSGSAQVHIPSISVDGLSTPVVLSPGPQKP
A digest of the protocol:
as §1

The target of another test is T3, GABPA (Homo sapiens, UniProt Q06546 1-454).
T3 sequence: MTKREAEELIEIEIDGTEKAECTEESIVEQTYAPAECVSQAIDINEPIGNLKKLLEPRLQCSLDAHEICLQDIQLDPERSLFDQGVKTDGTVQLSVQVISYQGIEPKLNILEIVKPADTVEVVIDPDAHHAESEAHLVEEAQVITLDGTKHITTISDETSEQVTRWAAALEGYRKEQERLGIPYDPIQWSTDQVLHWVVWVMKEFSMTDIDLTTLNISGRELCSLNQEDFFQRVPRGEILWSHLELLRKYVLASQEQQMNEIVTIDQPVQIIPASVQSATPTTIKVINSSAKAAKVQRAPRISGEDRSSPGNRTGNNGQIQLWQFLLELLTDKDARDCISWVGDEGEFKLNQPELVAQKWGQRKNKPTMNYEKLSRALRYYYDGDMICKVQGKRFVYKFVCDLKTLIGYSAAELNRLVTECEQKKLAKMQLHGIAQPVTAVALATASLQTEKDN
A digest of the protocol: as §1

The target of a further test is T4, ERG (Homo sapiens, UniProt P11308 1-479).
T4 sequence: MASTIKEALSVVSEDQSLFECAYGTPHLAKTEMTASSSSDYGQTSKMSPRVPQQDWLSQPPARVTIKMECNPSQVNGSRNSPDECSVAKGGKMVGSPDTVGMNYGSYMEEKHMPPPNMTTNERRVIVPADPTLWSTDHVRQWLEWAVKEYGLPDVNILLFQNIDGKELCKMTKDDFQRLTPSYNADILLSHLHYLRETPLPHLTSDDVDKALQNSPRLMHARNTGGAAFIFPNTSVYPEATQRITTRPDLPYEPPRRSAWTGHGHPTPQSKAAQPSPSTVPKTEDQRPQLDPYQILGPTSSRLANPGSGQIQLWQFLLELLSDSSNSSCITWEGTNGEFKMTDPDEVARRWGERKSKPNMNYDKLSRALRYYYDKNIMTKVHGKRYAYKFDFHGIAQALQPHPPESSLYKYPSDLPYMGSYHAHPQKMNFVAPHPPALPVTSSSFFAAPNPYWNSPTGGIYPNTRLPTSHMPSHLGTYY
A digest of the protocol: as §1

The target of a further test is ELF1 (Homo sapiens, UniProt P32519 1-619). A digest of the protocol:
as §1

For another test, the target named is T5, EHF (Homo sapiens, UniProt Q9NZC4 1-300).
T5 sequence: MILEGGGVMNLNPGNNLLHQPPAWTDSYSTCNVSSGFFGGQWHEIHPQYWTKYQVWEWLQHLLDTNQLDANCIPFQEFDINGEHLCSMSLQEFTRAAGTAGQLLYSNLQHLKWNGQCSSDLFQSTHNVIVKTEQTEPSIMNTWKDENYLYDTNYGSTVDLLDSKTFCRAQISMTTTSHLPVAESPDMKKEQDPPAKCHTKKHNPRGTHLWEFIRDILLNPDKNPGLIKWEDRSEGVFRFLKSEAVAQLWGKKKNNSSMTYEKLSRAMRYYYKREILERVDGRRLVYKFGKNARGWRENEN
The procedure, abridged: as §1

A further test addresses SPI1 (Homo sapiens, UniProt P17947 1-270). A digest of the protocol: as §1
The target of another test is SPIB (Homo sapiens, UniProt Q01892 1-262). A digest of the protocol: as §1
Sequence of SPIB (Q01892 whole entry): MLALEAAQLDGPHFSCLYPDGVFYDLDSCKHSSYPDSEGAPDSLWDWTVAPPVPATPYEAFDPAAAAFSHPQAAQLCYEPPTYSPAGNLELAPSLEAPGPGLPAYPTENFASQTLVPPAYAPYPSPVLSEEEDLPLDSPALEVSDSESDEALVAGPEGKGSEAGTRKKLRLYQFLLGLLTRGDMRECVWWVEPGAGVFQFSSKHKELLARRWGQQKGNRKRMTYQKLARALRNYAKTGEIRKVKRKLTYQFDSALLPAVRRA
For another test, the target named is T6, ELK3 (Homo sapiens, UniProt P41970 1-407).
T6 sequence: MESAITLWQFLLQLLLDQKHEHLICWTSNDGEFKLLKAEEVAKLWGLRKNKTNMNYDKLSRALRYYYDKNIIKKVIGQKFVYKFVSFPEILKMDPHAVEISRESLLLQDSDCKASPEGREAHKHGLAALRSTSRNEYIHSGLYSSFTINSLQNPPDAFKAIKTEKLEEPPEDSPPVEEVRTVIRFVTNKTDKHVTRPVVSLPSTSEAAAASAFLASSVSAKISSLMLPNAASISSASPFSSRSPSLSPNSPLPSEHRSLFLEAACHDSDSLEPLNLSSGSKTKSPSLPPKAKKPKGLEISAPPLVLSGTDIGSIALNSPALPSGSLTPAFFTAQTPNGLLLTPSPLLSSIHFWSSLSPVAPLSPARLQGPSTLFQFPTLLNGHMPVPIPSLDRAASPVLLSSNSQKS
The procedure, abridged: as §1

Sequence of ELF1 (P32519 whole entry): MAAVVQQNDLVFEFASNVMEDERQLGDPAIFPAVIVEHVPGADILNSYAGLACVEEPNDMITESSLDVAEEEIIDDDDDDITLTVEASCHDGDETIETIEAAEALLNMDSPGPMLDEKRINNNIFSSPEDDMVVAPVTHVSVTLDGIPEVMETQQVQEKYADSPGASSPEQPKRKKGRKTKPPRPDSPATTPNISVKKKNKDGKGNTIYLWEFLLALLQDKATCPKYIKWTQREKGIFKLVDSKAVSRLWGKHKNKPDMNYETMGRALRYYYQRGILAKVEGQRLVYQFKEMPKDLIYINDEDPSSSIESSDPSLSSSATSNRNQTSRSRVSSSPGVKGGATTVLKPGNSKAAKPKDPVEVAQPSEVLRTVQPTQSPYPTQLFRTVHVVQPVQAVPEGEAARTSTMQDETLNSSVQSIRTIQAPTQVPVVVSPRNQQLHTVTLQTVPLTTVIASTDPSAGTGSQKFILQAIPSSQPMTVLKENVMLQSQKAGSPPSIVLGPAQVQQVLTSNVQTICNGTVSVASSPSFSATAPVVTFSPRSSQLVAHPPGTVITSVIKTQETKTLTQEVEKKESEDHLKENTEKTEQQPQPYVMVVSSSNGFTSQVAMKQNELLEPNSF

Regarding AAATCC, the binding signal with FLI1 was 1.54 fold enrichment (6-mer frequency, TF over GST control); in the test with ELK1, 1.66 fold enrichment (6-mer frequency, TF over GST control); with GABPA it was 1.5 fold enrichment (6-mer frequency, TF over GST control); with ERG, 1.81 fold enrichment (6-mer frequency, TF over GST control); with ELF1, 1.59 fold enrichment (6-mer frequency, TF over GST control); with EHF, 1.58 fold enrichment (6-mer frequency, TF over GST control). Moreover, the binding signal was 1.5 fold enrichment (6-mer frequency, TF over GST control) with SPI1; 1.65 fold enrichment (6-mer frequency, TF over GST control) with SPIB; 1.53 fold enrichment (6-mer frequency, TF over GST control) with ELK3.
For the sequence CTAACT, the binding signal is 1.36 fold enrichment (6-mer frequency, TF over GST control) in the test with FLI1; 1.35 fold enrichment (6-mer frequency, TF over GST control) in the test with ELK1; 1.36 fold enrichment (6-mer frequency, TF over GST control) in the test with GABPA; 1.37 fold enrichment (6-mer frequency, TF over GST control) with ERG; 1.37 fold enrichment (6-mer frequency, TF over GST control) in the test with ELF1; 1.25 fold enrichment (6-mer frequency, TF over GST control) in the test with EHF. The binding signal in the test with SPI1 is 1.36 fold enrichment (6-mer frequency, TF over GST control); with SPIB it was 1.35 fold enrichment (6-mer frequency, TF over GST control); with ELK3, 1.29 fold enrichment (6-mer frequency, TF over GST control).
Consider TTGCCT, for which the binding signal with FLI1 was 1.16 fold enrichment (6-mer frequency, TF over GST control); with ELK1 it was 1.18 fold enrichment (6-mer frequency, TF over GST control); with GABPA, 1.15 fold enrichment (6-mer frequency, TF over GST control); in the test with ERG it was 1.17 fold enrichment (6-mer frequency, TF over GST control); with ELF1, 1.21 fold enrichment (6-mer frequency, TF over GST control); in the test with EHF, 1.13 fold enrichment (6-mer frequency, TF over GST control). Also, the binding signal with SPI1 is 1.15 fold enrichment (6-mer frequency, TF over GST control); in the test with SPIB, 1.25 fold enrichment (6-mer frequency, TF over GST control); with ELK3 it was 1.3 fold enrichment (6-mer frequency, TF over GST control).
As to CTCTTA, the binding signal with FLI1 is 1.35 fold enrichment (6-mer frequency, TF over GST control); with ELK1 it was 1.4 fold enrichment (6-mer frequency, TF over GST control); with GABPA it was 1.45 fold enrichment (6-mer frequency, TF over GST control); with ERG, 1.27 fold enrichment (6-mer frequency, TF over GST control); in the test with ELF1, 1.51 fold enrichment (6-mer frequency, TF over GST control); with EHF, 1.23 fold enrichment (6-mer frequency, TF over GST control). The binding signal with SPI1 was 1.4 fold enrichment (6-mer frequency, TF over GST control); in the test with SPIB, 1.32 fold enrichment (6-mer frequency, TF over GST control); in the test with ELK3, 1.36 fold enrichment (6-mer frequency, TF over GST control).
CTACAT: the binding signal was 1.43 fold enrichment (6-mer frequency, TF over GST control) with FLI1; 1.4 fold enrichment (6-mer frequency, TF over GST control) with ELK1; 1.44 fold enrichment (6-mer frequency, TF over GST control) with GABPA; 1.32 fold enrichment (6-mer frequency, TF over GST control) in the test with ERG; 1.38 fold enrichment (6-mer frequency, TF over GST control) with ELF1; 1.28 fold enrichment (6-mer frequency, TF over GST control) with EHF. Also, the binding signal is 1.38 fold enrichment (6-mer frequency, TF over GST control) with SPI1; 1.5 fold enrichment (6-mer frequency, TF over GST control) with SPIB; 1.43 fold enrichment (6-mer frequency, TF over GST control) with ELK3.
Consider TTCACG, for which the binding signal with FLI1 is 1.48 fold enrichment (6-mer frequency, TF over GST control); with ELK1 it was 1.44 fold enrichment (6-mer frequency, TF over GST control); with GABPA, 1.41 fold enrichment (6-mer frequency, TF over GST control); with ERG it was 1.37 fold enrichment (6-mer frequency, TF over GST control); with ELF1, 1.38 fold enrichment (6-mer frequency, TF over GST control); with EHF, 1.29 fold enrichment (6-mer frequency, TF over GST control). The binding signal with SPI1 is 1.3 fold enrichment (6-mer frequency, TF over GST control); in the test with SPIB, 1.31 fold enrichment (6-mer frequency, TF over GST control); with ELK3, 1.42 fold enrichment (6-mer frequency, TF over GST control).
With TCGACT, the binding signal is 1.33 fold enrichment (6-mer frequency, TF over GST control) with FLI1; 1.34 fold enrichment (6-mer frequency, TF over GST control) in the test with ELK1; 1.3 fold enrichment (6-mer frequency, TF over GST control) with GABPA; 1.35 fold enrichment (6-mer frequency, TF over GST control) with ERG; 1.43 fold enrichment (6-mer frequency, TF over GST control) with ELF1; 1.39 fold enrichment (6-mer frequency, TF over GST control) in the test with EHF. The binding signal was 1.42 fold enrichment (6-mer frequency, TF over GST control) with SPI1; 1.39 fold enrichment (6-mer frequency, TF over GST control) in the test with SPIB; 1.47 fold enrichment (6-mer frequency, TF over GST control) in the test with ELK3.
AATACG: the binding signal is 1.11 fold enrichment (6-mer frequency, TF over GST control) in the test with FLI1; 1.19 fold enrichment (6-mer frequency, TF over GST control) in the test with ELK1; 1.24 fold enrichment (6-mer frequency, TF over GST control) in the test with GABPA; 1.22 fold enrichment (6-mer frequency, TF over GST control) in the test with ERG; 1.12 fold enrichment (6-mer frequency, TF over GST control) in the test with ELF1; 1.18 fold enrichment (6-mer frequency, TF over GST control) with EHF. In addition, the binding signal with SPI1 is 1.32 fold enrichment (6-mer frequency, TF over GST control); with SPIB, 1.25 fold enrichment (6-mer frequency, TF over GST control); with ELK3, 1.26 fold enrichment (6-mer frequency, TF over GST control).
